Values joined by “and” are separate entries in the source; they are usually repeats but may differ in a detail not shown here. Identical values can stand only once. Values without a mark were called inactive. Records with an inconclusive call do not appear. Active and inactive are the calls of the source. Unless noted, the rule behind the calls is not given here.
System: astro (control astrocytes)
Test: Drug repurposing screens with cells derived from glioblastoma tumor samples (AID 1345199; active = well fitted inhibition curve with a large enough effect; note: nearly all actives have a fitted effect of over 40% in size; note: potency is the fitted concentration of half-maximal effect; for activity, negative = cell killing: % is set by controls: 0 for no effect and ±100 for the full control effect)
Conditions: viability, ATP luminescence, 48 h; series mostly up to 45.9 µM; activity, negative = cell killing: at the top concentration
Method in brief: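 Four patient lines of CD133+ GBM neurospheres were screened at several concentrations; hits were retested in those lines plus three slower-growing GBM lines, using 48-hour treatment and ATP-based viability.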

Row | Compound | activity, negative = cell killing | Potency
1 | CC(C)(C)C(O)C(Oc1ccc(Cl)cc1)n1cncn1 (stereo not given) | -15.1% [at 91.6 µM] | –
2 | Nc1ccc(Sc2ccc(N)cc2)cc1 | -24.2% [at 91.6 µM] | –
3 | CCC1(CCC(C)C)C(=O)NC(=O)NC1=O | 5.74% [at 91.6 µM] | –
4 | CCCCCCCCCC(CC)c1ccc(S(=O)(=O)O)cc1 (stereo not given) | -9.52% | –
5 | c1cc2ccc3cccc4ccc(c1)c2c34 | -22.3% [at 91.6 µM] | –
6 | CC(C)(C)NC[C@H](O)c1ccc(O)cc1Cl | -5.99% | –
7 | C=CC(=O)NCNC(=O)C=C | -13.5% [at 91.6 µM] | –
8 | COC(C)(C)CCCC(C)C/C=C/C(C)=C/C(=O)OC(C)C (stereo not given) | -20.6% | –
9 | CO/C=C(/C(=O)OC)c1ccccc1Oc1cc(Oc2ccccc2C#N)ncn1 | – | 14.1 µM (active)
10 | CCCCCCCCc1ccc(O)cc1 | -16.5% [at 91.6 µM] | –
11 | OCCCBr | -15.7% [at 91.6 µM] | –
12 | CCOP(=O)(NC(C)C)Oc1ccc(SC)c(C)c1 (stereo not given) | -15.4% [at 91.6 µM] | –
13 | O=C(O)C(Cl)Cl | – | inactive
14 | O=C(O)c1cc(Oc2ccc(C(F)(F)F)cc2Cl)ccc1[N+](=O)[O-] | -6.39% | –
15 | S=C(SSC(=S)N1CCCCC1)N1CCCCC1 | -9.98% | –
16 | CCCCOC(=O)c1ccccc1C(=O)OCc1ccccc1 | -15.3% [at 91.6 µM] | –
17 | CCOCCOC(C)=O | -7.79% [at 91.6 µM] | –
18 | Cc1cc(O)ccc1Cl | -7.45% | –
19 | CC1(C)CC/C(=C/c2ccc(Cl)cc2)C1(O)Cn1cncn1 (stereo not given) | -18.3% [at 91.6 µM] | –
20 | O=C(Nc1ccccc1-c1ccc(Cl)cc1)c1cccnc1Cl | -20.8% [at 91.6 µM] | –
21 | CCCCCCCCCCCCCCCC[N+](C)(C)C | – | 11.2 µM (active)
22 | Nc1c(Cl)c(Cl)c(Cl)c(Cl)c1Cl | 6.26% [at 91.6 µM] | –
23 | O=[N+]([O-])/N=C1\NCCN1Cc1ccc(Cl)nc1 | – | inactive
24 | CC(=O)[O][Hg][c]1ccccc1 | – | 1.26 µM (active)
25 | C1CCC(NC2CCCCC2)CC1 | -15.1% | –
26 | Nc1ccc(Cl)cc1 | -8.37% [at 91.6 µM] | –
27 | O=S(=O)(c1ccc(Cl)cc1)c1ccc(Cl)cc1 | -24.9% [at 91.6 µM] | –
28 | O=[N+]([O-])c1c(Cl)c(Cl)cc(Cl)c1Cl | -7.09% [at 91.6 µM] | –

Target: Nuclear receptor subfamily 1 group I member 2 (Rattus norvegicus) (UniProt Q9R1A7)
Test: qHTS assay for small molecule activators of the rat pregnane X receptor (rPXR) signaling pathway (AID 651751); note: 0% is about no effect
Conditions: rPXR reporter cells, luciferase (One-Glo), 24 h

Chain of Nuclear receptor subfamily 1 group I member 2 (Rattus norvegicus) (Q9R1A7 whole entry, looked up): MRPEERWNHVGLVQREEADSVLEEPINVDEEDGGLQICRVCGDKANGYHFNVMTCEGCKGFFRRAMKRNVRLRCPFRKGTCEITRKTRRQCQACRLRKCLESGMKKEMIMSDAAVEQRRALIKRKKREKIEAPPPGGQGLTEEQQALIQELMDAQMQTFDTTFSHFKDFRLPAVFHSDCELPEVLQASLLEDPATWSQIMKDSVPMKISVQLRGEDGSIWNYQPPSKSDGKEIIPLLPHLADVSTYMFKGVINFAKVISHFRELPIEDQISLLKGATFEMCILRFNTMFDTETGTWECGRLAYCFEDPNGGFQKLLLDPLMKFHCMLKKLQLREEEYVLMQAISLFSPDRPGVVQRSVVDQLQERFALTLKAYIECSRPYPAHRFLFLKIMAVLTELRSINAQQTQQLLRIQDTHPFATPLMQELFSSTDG

Row | Compound | max response
29 | Nc1ccc(Sc2ccc(N)cc2)cc1 | 10.3% and 6.87%
30 | CCCCCCCCCC(CC)c1ccc(S(=O)(=O)O)cc1 (stereo not given) | 0.683% and -5.48%
31 | c1cc2ccc3cccc4ccc(c1)c2c34 | 6.39% and 2.28%
32 | C=CC(=O)NCNC(=O)C=C | 1.16% and 0.492%
33 | CCCCCCCCc1ccc(O)cc1 | 3.32% and -2.12%
34 | OCCCBr | -2.6%
35 | CCOP(=O)(NC(C)C)Oc1ccc(SC)c(C)c1 (stereo not given) | 6.18% and 2.21%
36 | O=C(O)C(Cl)Cl | 4.19% and -3.77%
37 | O=C(O)c1cc(Oc2ccc(C(F)(F)F)cc2Cl)ccc1[N+](=O)[O-] | 2.53%
38 | CCCCOC(=O)c1ccccc1C(=O)OCc1ccccc1 | 7.11% and 9.37%
39 | O=S(=O)(O)C(F)(F)C(F)(F)C(F)(F)C(F)(F)C(F)(F)C(F)(F)C(F)(F)C(F)(F)F | 2.44% and 1.44%
40 | CCOCCOC(C)=O | -2.9%
41 | Cc1cc(O)ccc1Cl | -6.09%
42 | Nc1c(Cl)c(Cl)c(Cl)c(Cl)c1Cl | 0.456%
43 | O=[N+]([O-])/N=C1\NCCN1Cc1ccc(Cl)nc1 | 4.35%
44 | C1CCC(NC2CCCCC2)CC1 | -4% and -4.51% and -0.383%
45 | Nc1ccc(Cl)cc1 | 3.79%
46 | O=[N+]([O-])c1c(Cl)c(Cl)cc(Cl)c1Cl | 3.25%

System: not listed separately
Test: qHTS assay for small molecule activators of the human pregnane X receptor (PXR) signaling pathway (AID 720659); note: 0% is about no effect
Conditions: DPX-2 HepG2 CYP3A4-luciferase, 24 h; series mostly up to 92.3 µM; activation: at the top concentration

Row | Compound | outcome | activation [%]
47 | c1cc2ccc3cccc4ccc(c1)c2c34 | inactive | –
48 | C=CC(=O)NCNC(=O)C=C | inactive | –
49 | OCCCBr | – | 1.4
50 | O=C(O)C(Cl)Cl | inactive | –
51 | O=C(O)c1cc(Oc2ccc(C(F)(F)F)cc2Cl)ccc1[N+](=O)[O-] | – | 11.2
52 | O=S(=O)(O)C(F)(F)C(F)(F)C(F)(F)C(F)(F)C(F)(F)C(F)(F)C(F)(F)C(F)(F)F | inactive | –
53 | CCOCCOC(C)=O | – | -1.95
54 | Cc1cc(O)ccc1Cl | – | 0.314
55 | CCCCCCCCCCCCCCCC[N+](C)(C)C | inactive | –
56 | Nc1c(Cl)c(Cl)c(Cl)c(Cl)c1Cl | – | 0
57 | O=[N+]([O-])/N=C1\NCCN1Cc1ccc(Cl)nc1 | – | -0.736
58 | C1CCC(NC2CCCCC2)CC1 | inactive | –
59 | Nc1ccc(Cl)cc1 | – | -2.14
60 | O=[N+]([O-])c1c(Cl)c(Cl)cc(Cl)c1Cl | – | 0.269
